The values below come from publication PMC4336329 (PLoS ONE, 2015).

The campaign covered roughly 310,000 compounds. About 14,000 (4.5%) showed an effect of 50% or more. The effect is printed as a negative number. The sample as a whole holds a higher share of strong results than the screen did.
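Note: peak tail current of the secondary pulse compared with the same well before compound.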

This assay deals with human ether-à-go-go-related gene (hERG) potassium channel (human, UniProt Q12809). Kind of assay: primary screen, population patch clamp on CHO cells stably expressing hERG; higher = less effect of the substance.
Chain of human ether-à-go-go-related gene (hERG) potassium channel (Q12809 whole entry, looked up): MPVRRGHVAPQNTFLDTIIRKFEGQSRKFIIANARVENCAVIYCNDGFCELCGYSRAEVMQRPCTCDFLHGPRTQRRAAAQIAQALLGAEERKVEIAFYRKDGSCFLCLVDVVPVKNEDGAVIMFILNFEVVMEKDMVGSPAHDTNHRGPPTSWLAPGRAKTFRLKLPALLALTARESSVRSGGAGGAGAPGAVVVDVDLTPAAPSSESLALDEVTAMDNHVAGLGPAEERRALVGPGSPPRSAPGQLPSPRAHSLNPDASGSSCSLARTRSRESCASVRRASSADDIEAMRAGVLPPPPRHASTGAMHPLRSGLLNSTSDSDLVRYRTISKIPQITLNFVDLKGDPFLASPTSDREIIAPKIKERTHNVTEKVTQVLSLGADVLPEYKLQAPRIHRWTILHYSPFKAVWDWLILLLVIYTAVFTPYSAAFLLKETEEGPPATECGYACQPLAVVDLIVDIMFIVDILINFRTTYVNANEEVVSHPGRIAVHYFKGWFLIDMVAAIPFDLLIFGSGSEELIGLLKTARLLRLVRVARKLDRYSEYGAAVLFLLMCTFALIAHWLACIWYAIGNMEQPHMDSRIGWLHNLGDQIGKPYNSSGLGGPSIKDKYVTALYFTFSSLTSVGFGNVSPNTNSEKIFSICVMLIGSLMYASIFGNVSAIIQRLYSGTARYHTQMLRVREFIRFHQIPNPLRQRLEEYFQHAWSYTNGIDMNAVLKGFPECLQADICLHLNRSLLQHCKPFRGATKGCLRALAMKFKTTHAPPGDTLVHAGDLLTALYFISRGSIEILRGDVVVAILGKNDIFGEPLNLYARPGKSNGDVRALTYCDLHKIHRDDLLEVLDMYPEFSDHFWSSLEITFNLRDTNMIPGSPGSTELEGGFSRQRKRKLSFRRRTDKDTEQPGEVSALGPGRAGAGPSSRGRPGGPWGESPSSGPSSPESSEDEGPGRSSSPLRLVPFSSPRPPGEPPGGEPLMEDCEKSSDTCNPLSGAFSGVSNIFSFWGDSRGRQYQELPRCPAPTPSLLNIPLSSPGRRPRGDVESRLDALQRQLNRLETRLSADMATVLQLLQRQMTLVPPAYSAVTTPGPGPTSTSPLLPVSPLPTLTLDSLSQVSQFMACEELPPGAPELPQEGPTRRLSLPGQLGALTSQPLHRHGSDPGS
For the compound `O=C(c1ccccc1)N1CCCC(c2nc3c(nnn3Cc3ccccc3)c(=O)[nH]2)C1` (centres unmarked), the “hERG current change (%, negative = inhibition) at 10uM” value is -3.63%.

`COC(=O)CCC(=O)OC1(C)C(=O)C2=CN(CC3CC3)C(c3ccc(OC)cc3)=CC2=C(Br)C1=O` (centres unmarked): the “hERG current change (%, negative = inhibition) at 10uM” value was 4.74%.

For `Cc1noc(C)c1COc1ccc(C(=O)OCC(=O)N2CC(=O)Nc3ccccc32)cc1`, the “hERG current change (%, negative = inhibition) at 10uM” value is 4.54%.

Regarding `COc1ccc(OCC(=O)N2CCN(c3cccc(C(F)(F)F)c3)CC2)cc1`, the “hERG current change (%, negative = inhibition) at 10uM” value is reported as -42.6%.

Turning to `O=C(Nc1cc(Cl)cc(Cl)c1)N1CCN(C(=O)C2CCCO2)CC1` (centres unmarked), the “hERG current change (%, negative = inhibition) at 10uM” value amounted to -26.4%.

As to `O=S(=O)(Nc1ccc(N2CCOCC2)cc1)c1ccc(F)cc1`, the “hERG current change (%, negative = inhibition) at 10uM” value is reported as 4.3%.

On to `Cc1[nH]c2ccc(C(=O)N3CCN(c4ccccn4)CC3)cc2c1C`, for which the “hERG current change (%, negative = inhibition) at 10uM” value is given as -2.92%.

With `O=C(NCc1ccco1)/C(=C/c1ccc(Br)cc1)NC(=O)c1ccco1`, the “hERG current change (%, negative = inhibition) at 10uM” value is 0.657%.

Regarding `COC(=O)c1cc2ccsc2n1CC(=O)NCC1CCCO1` (centres unmarked), the “hERG current change (%, negative = inhibition) at 10uM” value is 10.6%.

On to `CC1=C(C(=O)Nc2ccc(F)cc2)C(c2ccc(C)o2)C2=C(CC(C)(C)CC2=O)N1` (centres unmarked), for which the “hERG current change (%, negative = inhibition) at 10uM” value is -7.85%.

As to `C(=N\Nc1nc(-c2ccccn2)nc2ccccc12)/c1ccccc1`, the “hERG current change (%, negative = inhibition) at 10uM” value is listed as 12.3%.

With `COC(CNc1ccc([N+](=O)[O-])c(NCC(OC)OC)c1C#N)OC`, the “hERG current change (%, negative = inhibition) at 10uM” value was determined as 5.62%.

For the compound `Cc1occc1C(=O)N1CCN(c2ccc([N+](=O)[O-])cc2)CC1`, the “hERG current change (%, negative = inhibition) at 10uM” value is -77.7%.

Consider `COCCn1c(Cc2ccccc2)nnc1SCC(=O)Nc1ccccc1`, for which the “hERG current change (%, negative = inhibition) at 10uM” value is recorded as 5.83%.

Take `CC1CN(C(=O)CCC(=O)NCCCN2CCC(Cc3ccccc3)CC2)c2cc(Cl)ccc2O1` (centres unmarked): the “hERG current change (%, negative = inhibition) at 10uM” value is recorded as -72.7%.

Take `CCOC(=O)COn1c(-n2nc(C)cc2C)nc2ccccc2c1=O`: the “hERG current change (%, negative = inhibition) at 10uM” value is on record as 0.487%.

On to `CCOc1ccc(-n2c(SCC(N)=O)nnc2-c2cccnc2)cc1`, for which the “hERG current change (%, negative = inhibition) at 10uM” value is listed as -5.57%.

Regarding `CN(C)S(=O)(=O)c1ccc(N2CCCC2)c(C(=O)Nc2ccccc2Br)c1`, the “hERG current change (%, negative = inhibition) at 10uM” value is reported as -58.3%.

As to `C=CCNC(=O)c1cc(-c2ccncc2)nc2c(C)cc(C)cc12`, the “hERG current change (%, negative = inhibition) at 10uM” value was -43.5%.

Turning to `Cc1cc(C)c(NC(=O)CN(C)C(C)C(=O)N2CCc3ccccc32)c(C)c1` (centres unmarked), the “hERG current change (%, negative = inhibition) at 10uM” value is -50.3%.

`CCCOC(c1ccccc1)(c1ccccc1)C(Oc1nc(C)cc(C)n1)C(=O)O` (centres unmarked): the “hERG current change (%, negative = inhibition) at 10uM” value is listed as 21.5%.

As to `Cc1cc(C(=O)N2CCC(C)CC2)on1`, the “hERG current change (%, negative = inhibition) at 10uM” value is 1.18%.

`COc1ccc(CNC(=O)C2CCN(C(=O)c3cccc(Cl)c3)CC2)cc1`: the “hERG current change (%, negative = inhibition) at 10uM” value is -44.9%.

`Cc1c(NC(=O)COC(=O)/C=C/c2cccc(Br)c2)c(=O)n(-c2ccccc2)n1C`: the “hERG current change (%, negative = inhibition) at 10uM” value is on record as -15.8%.

With `COCCN(C(=S)Nc1cccc(Cl)c1C)C(C)c1ccco1` (centres unmarked), the “hERG current change (%, negative = inhibition) at 10uM” value is reported as -15.4%.

Turning to `CCOc1ccc(-n2c(SCc3cc(=O)oc4cc(C)ccc34)nnc2-c2cccnc2)cc1`, the “hERG current change (%, negative = inhibition) at 10uM” value is listed as -70.7%.

As for `COC(=O)[C@@]1(Cc2ccc(F)cc2)[C@H]2c3cc(C(=O)N(C)C)n(CCSCCO)c3C[C@H]2CN1C(=O)c1ccccc1`, the “hERG current change (%, negative = inhibition) at 10uM” value is listed as -34.4%.

Take `CNC(=O)c1c(NC(=O)c2ccco2)sc(C)c1C`: the “hERG current change (%, negative = inhibition) at 10uM” value is 1.42%.

For `CCN(CC(=O)Nc1ccc(C(=O)OC)cc1)C1CCCCC1`, the “hERG current change (%, negative = inhibition) at 10uM” value was -1.85%.

As to `COc1cc2c(cc1C1NC(=S)NC(C)=C1C(N)=O)CCCC2` (centres unmarked), the “hERG current change (%, negative = inhibition) at 10uM” value is reported as 9.6%.

For `CC(OC(=O)c1ccc2c(c1)C(=O)N(Cc1ccncc1)C2=O)C(=O)Nc1cccc(Cl)c1Cl` (centres unmarked), the “hERG current change (%, negative = inhibition) at 10uM” value is recorded as -11.1%.

For the compound `CCC1CCCCN1C(=O)Nc1cccc(NC(=O)N2CCCCC2CC)c1` (centres unmarked), the “hERG current change (%, negative = inhibition) at 10uM” value is on record as 9.57%.

With `CSCC[C@H](NC(=O)N1CCn2c1nc1ccccc12)C(=O)NCc1ccco1`, the “hERG current change (%, negative = inhibition) at 10uM” value was -19.1%.

`Cc1ccc(OCCC(=O)Nc2ccc(C)c(F)c2)cc1`: the “hERG current change (%, negative = inhibition) at 10uM” value was -50.6%.

Take `Cc1nc(Nc2nc3c(c(=O)[nH]2)CCC3)nc2ccccc12`: the “hERG current change (%, negative = inhibition) at 10uM” value is -10.2%.

For the compound `Cn1ncc(Cl)c1C(=O)NCc1ccc(Cl)cc1`, the “hERG current change (%, negative = inhibition) at 10uM” value was -13.3%.

In the case of `CC(OC(=O)c1cccc(S(=O)(=O)N2CCOCC2)c1)C(=O)NC1CCCCC1C` (centres unmarked), the “hERG current change (%, negative = inhibition) at 10uM” value is recorded as 5.52%.

`c1ccc(CN2CCC(Nc3ncnc4sccc34)CC2)cc1`: the “hERG current change (%, negative = inhibition) at 10uM” value is on record as -66.9%.

In the case of `COC(=O)c1sccc1NC(=S)NCc1ccc(Cl)cc1`, the “hERG current change (%, negative = inhibition) at 10uM” value is listed as 9.11%.

Consider `CC1=C(c2ccc(F)cc2)[N+](=O)C(C)(C)N1[O-]`, for which the “hERG current change (%, negative = inhibition) at 10uM” value was 17.7%.

In the case of `CC1CN(CCc2ccccc2)c2nc3c(c(=O)n(CC(N)=O)c(=O)n3C)n2C1` (centres unmarked), the “hERG current change (%, negative = inhibition) at 10uM” value is 2.53%.

As for `Cl.OCCNCc1cc(Br)ccc1OCc1ccccc1Cl`, the “hERG current change (%, negative = inhibition) at 10uM” value is -74.9%.

Take `CCOc1ccccc1N1CCN(Cc2cnc(-c3ccccc3)[nH]2)CC1`: the “hERG current change (%, negative = inhibition) at 10uM” value is listed as -40.6%.

On to `Cc1ccc(C)c(CN2CCC(n3nccc3NC(=O)CCCc3ccccc3)CC2)c1`, for which the “hERG current change (%, negative = inhibition) at 10uM” value is -54.8%.

Turning to `Cc1cccc(C2(c3cccc(C)c3)CC2C(=O)NCC2CCCO2)c1` (centres unmarked), the “hERG current change (%, negative = inhibition) at 10uM” value is given as -6.94%.

Take `CC(C(=O)N1CCC2(CC1)OCCO2)C1Sc2ccccc2NC1=O` (centres unmarked): the “hERG current change (%, negative = inhibition) at 10uM” value is on record as 6.9%.

On to `O=C1C=C(c2ccccc2)C(=O)N1Nc1ccccc1`, for which the “hERG current change (%, negative = inhibition) at 10uM” value was -77.2%.

For the compound `O=S(=O)(Nc1ccc(-c2nnc(SCc3ccc(Cl)cc3)o2)cc1)c1ccccc1`, the “hERG current change (%, negative = inhibition) at 10uM” value came to 17.8%.

For the compound `O=C(CCCc1ccccc1)Nc1ccnn1C1CCN(Cc2ccccc2)CC1`, the “hERG current change (%, negative = inhibition) at 10uM” value is on record as -77.3%.

For the compound `Fc1cccc(NCCc2c[nH]c3ccccc23)n1`, the “hERG current change (%, negative = inhibition) at 10uM” value came to 11.3%.

For `CCCN(C(=O)c1cc(Cl)nc2ccccc12)C1CCS(=O)(=O)C1` (centres unmarked), the “hERG current change (%, negative = inhibition) at 10uM” value is on record as 9.75%.

In the case of `Nc1nc(Oc2ccc(F)cc2)c(Br)c(=O)[nH]1`, the “hERG current change (%, negative = inhibition) at 10uM” value is on record as 7.49%.

On to `COc1ccc(Cl)cc1NC(=O)CNc1ccccc1CN(C)C1CCCCC1`, for which the “hERG current change (%, negative = inhibition) at 10uM” value is on record as -37.9%.

In the case of `O=c1c2ccccc2oc2cc(NCCCN3CCOCC3)ccc12`, the “hERG current change (%, negative = inhibition) at 10uM” value amounted to -29.7%.

For the compound `COc1ccc(OC)c(N=Cc2c(O)c3ccccc3oc2=O)c1`, the “hERG current change (%, negative = inhibition) at 10uM” value is listed as 12.9%.

For `Cc1ccc(S(=O)(=O)NNC(=O)C2COc3ccccc3O2)cc1C` (centres unmarked), the “hERG current change (%, negative = inhibition) at 10uM” value turned out to be 15.2%.
